Data published in the supplement of paper PMC7765376.
Counter-ions that a name gives are not always drawn. The full ranking holds about 1,500 compounds; the median of “Excess HSA synergy score (sum over dose matrix of excess over highest single agent)” is about 43, and the lowest 2% start at about -900. The list comes from a sample in which the lowest values are over-represented; it also holds similar structures and randomly drawn compounds.

System: PEO-1
Assay: Excess HSA synergy score (sum over dose matrix of excess over highest single agent) (score (summed % response)); higher = less synergy / more antagonism (negative = synergy)
Settings: 72 h, read-out: viability/apoptosis luminescence (CellTiter-Glo or Caspase3-Glo / not stated per table)
[1] = matrix design: 6x6, 5-fold dilutions (primary screen)
[2] = matrix design: 10x10, 9-step dilutions (confirmatory)

C/C=C(/C)C(=O)O[C@H]1C(C)=C2[C@H]([C@@H]1OC(=O)CCCCCCC)[C@@](C)(OC(C)=O)C[C@H](OC(=O)CCC)[C@@]1(O)[C@H]2OC(=O)[C@@]1(C)O [Thapsigargin] + CC[C@H](NC(=O)[C@H](C)NC)C(=O)N1C[C@@H](O)C[C@H]1Cc1c(-c2[nH]c3cc(F)ccc3c2C[C@@H]2C[C@H](O)CN2C(=O)[C@H](CC)NC(=O)[C@H](C)NC)[nH]c2cc(F)ccc12 [Birinapant]
Excess HSA synergy score [1]: -265
Excess HSA synergy score [2]: -912

CC(C)[C@]12O[C@H]1[C@@H]1O[C@]13[C@]1(O[C@H]1C[C@H]1C4=C(CC[C@@]13C)C(=O)OC4)[C@@H]2O [Triptolide] + CC[C@H](NC(=O)[C@H](C)NC)C(=O)N1C[C@@H](O)C[C@H]1Cc1c(-c2[nH]c3cc(F)ccc3c2C[C@@H]2C[C@H](O)CN2C(=O)[C@H](CC)NC(=O)[C@H](C)NC)[nH]c2cc(F)ccc12 [Birinapant]
Excess HSA synergy score [1]: -151
Excess HSA synergy score [2]: -1170

CC1=C2C[C@H]3[C@@H](CC=C4C[C@@H](O)CC[C@@]43C)[C@@H]2CC[C@]12O[C@@H]1C[C@H](C)CN[C@H]1[C@H]2C [Cyclopamine] + CC[C@H](NC(=O)[C@H](C)NC)C(=O)N1C[C@@H](O)C[C@H]1Cc1c(-c2[nH]c3cc(F)ccc3c2C[C@@H]2C[C@H](O)CN2C(=O)[C@H](CC)NC(=O)[C@H](C)NC)[nH]c2cc(F)ccc12 [Birinapant]
Excess HSA synergy score [1]: 82.1

CCNC(=O)C[C@@H]1N=C(c2ccc(Cl)cc2)c2cc(OC)ccc2-n2c(C)nnc21 + CC[C@H](NC(=O)[C@H](C)NC)C(=O)N1C[C@@H](O)C[C@H]1Cc1c(-c2[nH]c3cc(F)ccc3c2C[C@@H]2C[C@H](O)CN2C(=O)[C@H](CC)NC(=O)[C@H](C)NC)[nH]c2cc(F)ccc12 [Birinapant]
Excess HSA synergy score [1]: -120

Cc1n[nH]c2ccc(-c3cncc(OC[C@@H](N)Cc4c[nH]c5ccccc45)c3)cc12 + CC[C@H](NC(=O)[C@H](C)NC)C(=O)N1C[C@@H](O)C[C@H]1Cc1c(-c2[nH]c3cc(F)ccc3c2C[C@@H]2C[C@H](O)CN2C(=O)[C@H](CC)NC(=O)[C@H](C)NC)[nH]c2cc(F)ccc12 [Birinapant]
Excess HSA synergy score [1]: -218

CC[C@@]1([C@@H]2O[C@@H]([C@H]3O[C@@](O)(CO)[C@H](C)C[C@@H]3C)C[C@@H]2C)CC[C@H]([C@]2(C)CC[C@]3(C[C@H](O)[C@@H](C)[C@@H]([C@@H](C)[C@@H](OC)[C@H](C)C(=O)O)O3)O2)O1 [Monensin sodium salt] + CC[C@H](NC(=O)[C@H](C)NC)C(=O)N1C[C@@H](O)C[C@H]1Cc1c(-c2[nH]c3cc(F)ccc3c2C[C@@H]2C[C@H](O)CN2C(=O)[C@H](CC)NC(=O)[C@H](C)NC)[nH]c2cc(F)ccc12 [Birinapant]
Excess HSA synergy score [1]: -104

CCOC(=O)Nc1ccc(NCc2ccc(F)cc2)cc1N [Retigabine] + CC[C@H](NC(=O)[C@H](C)NC)C(=O)N1C[C@@H](O)C[C@H]1Cc1c(-c2[nH]c3cc(F)ccc3c2C[C@@H]2C[C@H](O)CN2C(=O)[C@H](CC)NC(=O)[C@H](C)NC)[nH]c2cc(F)ccc12 [Birinapant]
Excess HSA synergy score [1]: 64.5

CC1(N2CCC(n3c([C@@H]4CCCNC4)nc4ccccc43)CC2)CCCCCCC1 + CC[C@H](NC(=O)[C@H](C)NC)C(=O)N1C[C@@H](O)C[C@H]1Cc1c(-c2[nH]c3cc(F)ccc3c2C[C@@H]2C[C@H](O)CN2C(=O)[C@H](CC)NC(=O)[C@H](C)NC)[nH]c2cc(F)ccc12 [Birinapant]
Excess HSA synergy score [1]: 152

CC(C)CC(N(C)C)C1(c2ccc(Cl)cc2)CCC1 (stereo not drawn) [Sibutramine hydrochloride] + CC[C@H](NC(=O)[C@H](C)NC)C(=O)N1C[C@@H](O)C[C@H]1Cc1c(-c2[nH]c3cc(F)ccc3c2C[C@@H]2C[C@H](O)CN2C(=O)[C@H](CC)NC(=O)[C@H](C)NC)[nH]c2cc(F)ccc12 [Birinapant]
Excess HSA synergy score [1]: 96.7

O=C(N[C@H]1CN2CCC1CC2)c1ccc(Cl)cc1 + CC[C@H](NC(=O)[C@H](C)NC)C(=O)N1C[C@@H](O)C[C@H]1Cc1c(-c2[nH]c3cc(F)ccc3c2C[C@@H]2C[C@H](O)CN2C(=O)[C@H](CC)NC(=O)[C@H](C)NC)[nH]c2cc(F)ccc12 [Birinapant]
Excess HSA synergy score [1]: 162

CC[C@@H]1[C@@H](C)O[C@@](O)([C@@H](C)[C@H](O)[C@H](C)[C@H]2OC(=O)/C=C/C=C/[C@H](C)[C@@H]([C@@H](C)[C@@H](O)[C@H](C)[C@@]3(O)C[C@@H](O[C@H]4C[C@H](O)[C@H](O)[C@H](C)O4)[C@H](CC)[C@@H](C)O3)OC(=O)/C=C/C=C/[C@@H]2C)C[C@H]1O[C@H]1C[C@H](O)[C@H](O)[C@H](C)O1 [Azalomycin-B] + CC[C@H](NC(=O)[C@H](C)NC)C(=O)N1C[C@@H](O)C[C@H]1Cc1c(-c2[nH]c3cc(F)ccc3c2C[C@@H]2C[C@H](O)CN2C(=O)[C@H](CC)NC(=O)[C@H](C)NC)[nH]c2cc(F)ccc12 [Birinapant]
Excess HSA synergy score [1]: -24.5

N=c1c2c(-c3ccccc3)c(-c3ccccc3)n(Cc3ccccc3)c2ncn1[C@H]1CC[C@H](O)CC1 + CC[C@H](NC(=O)[C@H](C)NC)C(=O)N1C[C@@H](O)C[C@H]1Cc1c(-c2[nH]c3cc(F)ccc3c2C[C@@H]2C[C@H](O)CN2C(=O)[C@H](CC)NC(=O)[C@H](C)NC)[nH]c2cc(F)ccc12 [Birinapant]
Excess HSA synergy score [1]: -361

C[C@@]12OC(=O)[C@]1([C@@H](O)[C@@H]1C=CCCC1)NC(=O)[C@@H]2CCCl [Marizomib] + CC[C@H](NC(=O)[C@H](C)NC)C(=O)N1C[C@@H](O)C[C@H]1Cc1c(-c2[nH]c3cc(F)ccc3c2C[C@@H]2C[C@H](O)CN2C(=O)[C@H](CC)NC(=O)[C@H](C)NC)[nH]c2cc(F)ccc12 [Birinapant]
Excess HSA synergy score [1]: -95.7

CO/C1=C\C(C)=C\[C@@H](C)[C@@H](O)[C@@H](C)C/C(C)=C/C=C/[C@H](OC)[C@@H]([C@@H](C)[C@@H](O)[C@H](C)[C@@]2(O)C[C@@H](O)[C@H](C)[C@@H](C(C)C)O2)OC1=O [Bafilomycin A1] + CC[C@H](NC(=O)[C@H](C)NC)C(=O)N1C[C@@H](O)C[C@H]1Cc1c(-c2[nH]c3cc(F)ccc3c2C[C@@H]2C[C@H](O)CN2C(=O)[C@H](CC)NC(=O)[C@H](C)NC)[nH]c2cc(F)ccc12 [Birinapant]
Excess HSA synergy score [2]: -1470

CC1C=CC=CCCC=CC=CC=CC=CC(OC2OC(C)C(O)C(N)C2O)CC2OC(O)(CC(O)C(O)CCC(O)CC(O)CC(O)CC(=O)OC(C)C(C)C1O)CC(O)C2C(=O)O (stereo not drawn) [Nystatin] + CC[C@H](NC(=O)[C@H](C)NC)C(=O)N1C[C@@H](O)C[C@H]1Cc1c(-c2[nH]c3cc(F)ccc3c2C[C@@H]2C[C@H](O)CN2C(=O)[C@H](CC)NC(=O)[C@H](C)NC)[nH]c2cc(F)ccc12 [Birinapant]
Excess HSA synergy score [1]: 90.8

O=C(O)C(=O)CBr [3-Bromopyruvate] + CC[C@H](NC(=O)[C@H](C)NC)C(=O)N1C[C@@H](O)C[C@H]1Cc1c(-c2[nH]c3cc(F)ccc3c2C[C@@H]2C[C@H](O)CN2C(=O)[C@H](CC)NC(=O)[C@H](C)NC)[nH]c2cc(F)ccc12 [Birinapant]
Excess HSA synergy score [1]: 97.1

CO[C@H]1CC[C@@H](O[C@H]2C[C@H]([C@]3(C)CC[C@]4(C[C@H](O)[C@@H](C)[C@@H]([C@@H](C)/C=C(\C)C(=O)[C@H](C)C[C@H](C)C(=O)O)O4)O3)O[C@]3(O[C@@H]([C@H]4O[C@@](O)(CO)[C@H](C)C[C@@H]4C)C[C@@H]3C)[C@@H]2C)O[C@@H]1C [Nanchangmycin] + CC[C@H](NC(=O)[C@H](C)NC)C(=O)N1C[C@@H](O)C[C@H]1Cc1c(-c2[nH]c3cc(F)ccc3c2C[C@@H]2C[C@H](O)CN2C(=O)[C@H](CC)NC(=O)[C@H](C)NC)[nH]c2cc(F)ccc12 [Birinapant]
Excess HSA synergy score [1]: -308
Excess HSA synergy score [2]: -1080

C[C@]12O[C@H](C[C@]1(O)CO)n1c3ccccc3c3c4c(c5c6ccccc6n2c5c31)CNC4=O [Lestaurtinib] + CC[C@H](NC(=O)[C@H](C)NC)C(=O)N1C[C@@H](O)C[C@H]1Cc1c(-c2[nH]c3cc(F)ccc3c2C[C@@H]2C[C@H](O)CN2C(=O)[C@H](CC)NC(=O)[C@H](C)NC)[nH]c2cc(F)ccc12 [Birinapant]
Excess HSA synergy score [1]: -142

CC(C)NC1CCn2c(=O)[nH]c3cccc(c32)C1O (stereo not drawn) [Zilpaterol] + CC[C@H](NC(=O)[C@H](C)NC)C(=O)N1C[C@@H](O)C[C@H]1Cc1c(-c2[nH]c3cc(F)ccc3c2C[C@@H]2C[C@H](O)CN2C(=O)[C@H](CC)NC(=O)[C@H](C)NC)[nH]c2cc(F)ccc12 [Birinapant]
Excess HSA synergy score [1]: 413

CC(C)c1cccc(C(C)C)c1O [Propofol] + CC[C@H](NC(=O)[C@H](C)NC)C(=O)N1C[C@@H](O)C[C@H]1Cc1c(-c2[nH]c3cc(F)ccc3c2C[C@@H]2C[C@H](O)CN2C(=O)[C@H](CC)NC(=O)[C@H](C)NC)[nH]c2cc(F)ccc12 [Birinapant]
Excess HSA synergy score [1]: 6.44
